{
  "source": "PubChem BioAssay (NCI)",
  "note": "About 83,000 compounds went through this panel and 20% of them were active in at least one assay; those are over-represented in the sample as a whole.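 Growth was measured after 48 h exposure to one concentration of compound in 96-well plates. Values under 10 count as active.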 Values without a mark were called inactive. Active and inactive are the calls of the source.",
  "data": [
    {"test_system": "IGROV1 ovarian", "assay": "NCI-60 one-dose screen, 48 h (100 = growth as untreated, 0 = no growth, -100 = all killed)", "conditions": "10 µM unless noted", "description": "Growth inhibition of the IGROV1 human tumor cell line is measured as a screen for anti-cancer activity. Cells are grown in 96 well plates and exposed to the test compound for 48 hours. Compounds are tested at a single concentration, which is 10^-5 M for most compounds. The reported endpoint is percent growth (GI% or GIPRCNT), where numbers from 0 - 100% represent growth inhibition, and numbers from -100% - 0 represent cell death. For example, a value of 40 represents 60% growth inhibition. A value of 0 means no net growth occurred over the course of the experiment. A value of -40 indicates 40% of cells at the beginning of the experiment died by the end of the experiment. A value of -100 means all cells are dead at the end of the experiment.\nNCI-60 Human Tumor Cell Lines Screen was performed using the standard one-dose NCI protocol, which is described in more detail at https://dtp.cancer.gov/discovery_development/nci-60/default.htm.\nCompounds with GIPRCNT values below 10 were considered active. Activity score was based on GIPRCNT using the following formula: […]\nScore is 0 for GIPRCNT values of 100 or above, 50 for GIPRCNT values of 0, and 100 for GIPRCNT values of -100.", "values": [
      {"smiles": "CSc1nn2c(-c3ccc4ccccc4c3)ccnc2c1C#N", "growth": "20.5%"},
      {"smiles": "COc1ccc(C2=CN3CC=CC3CC2=O)cc1", "note": "(stereo not given)", "growth": "104%"},
      {"smiles": "O=C(NNc1cnccn1)c1nc2cc(F)ccc2n2cccc12", "growth": "9.25% (active)"},
      {"smiles": "Nc1[nH]c(=S)nc2oc(-c3ccccc3)c(-c3ccccc3)c12", "growth": "100%"},
      {"smiles": "Cc1c(CC(=S)N2CCOCC2)nnn1-c1cccc(C(F)(F)F)c1", "growth": "104%"},
      {"smiles": "O=C(CCSc1nnc2n(Cc3ccccc3)c(=O)c3c4c(sc3n12)CCCC4)N1CCN(c2ccccc2)CC1", "growth": "103%"},
      {"smiles": "CCN(CC)CCCN1C(=O)c2c(c(C)c3c(oc4ccc(OC)cc43)c2C)C1=O", "growth": "94.6%"},
      {"smiles": "COc1cc(OC)c(/C=C/C(=O)c2c(O)cc(OC)c(C3CCN(C)CC3)c2OC)c(OC)c1", "growth": "29.1%"},
      {"smiles": "O=C(N/N=C/c1cc(Cl)ccc1O)c1ccccc1Nc1ccnc(C(F)(F)F)c1", "growth": "92.5%"},
      {"smiles": "Cn1c2c(c3ccc(Cl)c(Cl)c31)C(C#N)C(C)(C)NC2=O", "note": "(stereo not given)", "growth": "-5.28% (active)"},
      {"smiles": "CN(C)CCCC1(c2ccc(F)cc2)OCc2cc(-c3cc4ccccc4s3)ccc21", "note": "(stereo not given)", "growth": "-28% (active)"},
      {"smiles": "Cc1ccc(Cl)cc1NC(=O)c1sc2nc3c(cc2c1N)C(=O)CCC3", "growth": "75.7%"},
      {"smiles": "COc1ccc(N2CCC(=S)NC2=S)cc1", "growth": "105%"},
      {"smiles": "CN1CCN(CC(=O)Nc2ccc3ncnc(Nc4ccc(Oc5cccc(C(F)(F)F)c5)c(Cl)c4)c3c2)CC1", "growth": "-44.6% (active)"},
      {"smiles": "CCOC(=O)C1=C(C)C(Cl)=N/C1=C\\c1[nH]c(Cl)c(C)c1C(=O)OCC", "growth": "112%"},
      {"smiles": "O=C(N=Nc1c(O)[nH]c2ccccc12)Nc1ccc(F)cc1", "growth": "85.2%"},
      {"smiles": "C[C@]1(O)CC(=O)[C@]2(O)C3=C(C=C[C@]2(O)C1)C(=O)c1c(O)cccc1C3=O", "growth": "27.1%"},
      {"smiles": "CCOC(=O)c1ccccc1-c1c2ccc(=[N+](C)C)cc-2oc2cc(N(C)C)ccc12", "growth": "18.4%"},
      {"smiles": "O=C(/C=C/c1ccccc1)c1ccc(Nc2nc(Nc3ccc(F)cc3)nc(Nc3ccc(Cl)cc3)n2)cc1", "growth": "90.8%"},
      {"smiles": "NC1=Nc2cc(OCCCCN3Cc4ccccc4C3)c(OCC3CC3)cc2C12CCCC2", "growth": "50%"},
      {"smiles": "CCN1C(=O)N(CC)C2C1NN=c1s/c(=C3\\C(=O)N(CC(C)C)c4ccccc43)c(=O)n12", "note": "(stereo not given)", "growth": "19%"},
      {"smiles": "N#C/C(=C\\c1ccc(-c2cccc(C(F)(F)F)c2)o1)c1ccccc1", "growth": "59.9%"},
      {"smiles": "COc1ccc(C(=O)c2cc3c(N)c(C(=O)Nc4ccccc4)sc3nc2C)cc1", "growth": "39%"},
      {"smiles": "COc1cnc2c(c1)C(=O)c1c-2n(CCCCl)c(=O)c2ccncc12", "growth": "55.5%"},
      {"smiles": "CC1(C)CC[C@]2(CO)CC[C@]3(C)[C@H](CC[C@@H]4[C@@]5(C)CCCNC(C)(C)[C@@H]5CC[C@]43C)[C@H]2[C@H]1O", "growth": "82.3%"},
      {"smiles": "NC1(CO)COC(c2ccccc2)OC1", "note": "(stereo not given)", "growth": "104%"},
      {"smiles": "CCN1C2CCC1/C(=C\\c1ccc(F)cc1)C(=O)/C2=C/c1ccc(F)cc1", "growth": "45.7%"},
      {"smiles": "c1ccc2c(c1)CCCc1nnc3nc4ccccc4n3c1-2", "growth": "43.7%"},
      {"smiles": "O=C(CCCCCNC(=O)c1cc(=O)c(O)co1)Nc1ccccc1", "growth": "106%"},
      {"smiles": "O=C(Cc1ccc(NC(=O)c2cccc(Cl)c2)cc1)NCc1ccccc1", "growth": "49.4%"},
      {"smiles": "O=C1/C(=C\\c2ccccn2)c2ccccc2N1c1c(Cl)cccc1Cl", "growth": "8.25% (active)"},
      {"smiles": "CC1(C)CC(=O)c2c(nn(-c3ccc(Br)cc3)c2-c2cn(-c3ccccc3)nc2-c2cccnc2)C1", "growth": "93.9%"},
      {"smiles": "CO[C@H]1CC(=O)n2c3ccccc3c3c4c(c5c6ccccc6n1c5c32)C(=O)NC4=O", "growth": "37.3%"},
      {"smiles": "Cc1ccccc1Nc1cc(O)c2c(=O)cc(-c3ccccc3)oc2c1", "growth": "45.3%"},
      {"smiles": "O=C(CN1CCN(c2cc3c(cc2F)c(=O)c(C(=O)O)cn3C2CC2)CC1)N/N=C/c1ccco1", "growth": "101%"},
      {"smiles": "NC(=O)c1cccc([C@@H]2O[C@H](CO)[C@@H](O)[C@H]2O)c1", "growth": "110%"},
      {"smiles": "Cc1ncc(C(=O)Nc2ccc(CN3CCN(C)CC3)c(C(F)(F)F)c2)cc1C#Cc1cnc(N)c2ncccc12", "growth": "10.4%"},
      {"smiles": "CN1CCN(CCOc2ccc(-c3cnc4c(-c5cccc(F)c5F)cnn4c3)cc2)CC1", "growth": "81.7%"},
      {"smiles": "Nc1nc(NC(=O)Nc2ccc(C(=O)O)cc2)nn1-c1ccc(S(N)(=O)=O)cc1", "growth": "94%"},
      {"smiles": "CC1(C)C(N)=Nc2cc(OCCCN3Cc4ccccc4C3)c(OCC3CC3)cc21", "growth": "80.2%"}
    ]}
  ]
}
